What all share (experiment): NCI-60 one-dose screen, 48 h (100 = growth as untreated, 0 = no growth, -100 = all killed)
What all share (settings): 10 µM unless noted

Assay [1] deals with HCT-15 colon.
The subject of assay [2] is HT29 colon.
Assay [3] deals with SNB-75 CNS.
For assay [4], the system named is SNB-19 CNS.
In assay [5] the test system is U251 CNS.
For assay [6], the system named is PC-3 prostate.
For assay [7], the system named is SK-MEL-5 melanoma.
The subject of assay [8] is UACC-62 melanoma.
Assay [9] concerns LOX IMVI melanoma.
Assay [10] deals with SK-MEL-28 melanoma.
Assay [11] concerns SK-MEL-2 melanoma.
Assay [12] concerns EKVX NSCLC.
Assay [13] relates to SN12C renal.
In assay [14] the test system is UO-31 renal.
The subject of assay [15] is TK-10 renal.
For assay [16], the system named is ACHN renal.
The test system of assay [17] is CAKI-1 renal.
The test system of assay [18] is A498 renal.
Assay [19] deals with CCRF-CEM leukemia.
Assay [20] relates to MOLT-4 leukemia.

Structures are written as SMILES. The panel holds about 83,000 compounds, 20% with a hit somewhere; the sample as a whole holds those more often.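 How to read the values: 0–100, growth inhibition (40 = 60% inhibited); 0, no net growth; -100 to 0, cell death (-40 = 40% of starting cells died; -100 = all dead).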 Values without a mark were called inactive. The source made the active and inactive calls. The calls were made as follows: active = growth percent below 10; inactive = the rest.

The values below come from PubChem BioAssay (NCI).

As to `NS(=O)(=O)c1ccc(Nc2cc(-c3ccccc3)nc(SCC(=O)c3ccccc3)n2)cc1`, the growth was 99.4% in assay [1]; 106% in assay [2]; 91.6% in [3]; 91.7% in assay [4]; 100% in [5]; 98.4% in [6]. For the same compound, the growth in assay [7] was 98.6%; in assay [8], 91.1%; in assay [9] it was 97.8%; in [10] it was 104%; in assay [11], 105%; in [12], 97.9%. Further, the growth was 96% in assay [13]; 86% in [14]; 129% in [15]; 105% in assay [16]; 90% in assay [17]; 94.9% in assay [18]. Also, the growth in assay [19] was 98.3%.
In the case of `COc1cc(Nc2c(C#N)cnn3cc(-c4cnn(CC(C)(C)O)c4)cc23)ccc1Cl`, the growth was 29.9% in assay [1]; 54.3% in assay [2]; 55.5% in assay [3]; 88.1% in assay [4]; 67.2% in [5]; 62.4% in assay [6]. For the same compound, the growth in [7] was 65.3%; in [8], 46%; in assay [9], 31%; in assay [10], 86%; in assay [11], 61.1%; in assay [12], 43.4%. In addition, the growth in assay [13] is 23.5%; in [14] it was 11.6%; in assay [15], 23.3%; in [16] it was 18%; in [17] it was 9.46% (active); in assay [18] it was -24.4% (active). Moreover, the growth in assay [19] was 32.6%.
As to `FC(F)(F)c1cc(Nc2cccc(Oc3ccc(NC4=NCCN4)nc3)c2)ccc1Cl`, the growth in [1] was -71.4% (active); in assay [2] it was 4.39% (active); in assay [3] it was 10.7%; in assay [4] it was 9.09% (active); in assay [5] it was -7.18% (active); in assay [6], -36.5% (active). Further, the growth in [7] is 4.94% (active); in assay [8], -45.5% (active); in assay [9] it was -94.8% (active); in assay [10] it was 29.4%; in assay [11], 5.11% (active); in [12] it was 12.6%. The growth in assay [13] is -24.8% (active); in [14] it was 21.9%; in [15], 27.5%; in assay [16], 1.37% (active); in assay [17], 16.2%; in assay [18], 37.9%. The growth in assay [19] was 14.6%.
Turning to `N#Cc1c(-c2cccs2)cc(-c2cnccn2)nc1SCC(=O)c1ccc(F)cc1`, the growth in [1] was 100%; in assay [2], 105%; in assay [3], 58.5%; in assay [4], 97.7%; in [5] it was 104%; in [6], 87.2%. Besides, the growth was 96.4% in assay [7]; 81.1% in [8]; 85.4% in assay [9]; 100% in assay [10]; 102% in assay [11]; 58.9% in [12]. In addition, the growth in assay [13] is 80.3%; in [14], 54.7%; in assay [15], 89.3%; in assay [16] it was 92.2%; in [17], 59.7%; in assay [18], 8.83% (active). Moreover, the growth in assay [19] was 94.5%; in assay [20] it was 92.7%.
`O=C(Nc1ccc(F)c(F)c1)c1cc(-c2ccc(F)cc2F)ccc1O`: the growth is 2.24% (active) in assay [1]; 88.6% in assay [2]; -0.285% (active) in [3]; 12.5% in [4]; 11.4% in assay [5]; 8.32% (active) in [6]. The growth in [7] is -79.9% (active); in assay [8] it was -18.3% (active); in assay [9], 2.89% (active); in assay [10] it was 20%; in [11], -11.3% (active); in assay [12] it was 8.23% (active). The growth in assay [13] was -1.95% (active); in [14], -12.5% (active); in [15], 14.2%; in assay [16], 2% (active); in assay [17] it was -18.8% (active); in assay [18], -53.2% (active). The growth in assay [19] is 15.2%.
For the compound `Cc1ccc(-c2nn(-c3ccccc3)cc2/C=C/C(=O)c2ccc(NC(=O)CCCCCCC(=O)NO)cc2)cc1`, the growth in assay [1] is 68%; in assay [2] it was 61.4%; in [3], 102%; in [4], 81.9%; in assay [5] it was 79.2%; in [6], 74.6%. Also, the growth is 91.7% in assay [7]; 53.3% in assay [8]; 62.2% in [9]; 89% in assay [10]; 88.2% in assay [11]; 85.8% in assay [12]. The growth in [13] was 73.5%; in assay [14], 52.2%; in assay [15], 70.2%; in [16], 87.9%; in assay [17], 58.1%; in [18], 58.2%. In assay [19], the growth was 38.8%.
Consider `O=C(Cn1cc[n+](CC(=O)c2ccc(-c3ccccc3)cc2)c1)Nc1cccc2cccnc12`, for which the growth in assay [1] was 101%; in assay [2], 59.8%; in assay [3], 63.4%; in [4], 57.7%; in [5], 58.3%; in assay [6] it was 54.5%. Moreover, the growth is 69.6% in assay [7]; 59.1% in [8]; 79.2% in assay [9]; 74.9% in [10]; 83% in assay [11]; 86.8% in assay [12]. The growth was 75.9% in assay [13]; 94.3% in assay [14]; 119% in assay [15]; 105% in [16]; 102% in assay [17]; 88.6% in [18]. In addition, the results for the growth in assay [19] and in assay [20] were 64.9% and 73.5%, respectively.
With `Cn1cc(-c2nc(N)nnc2-c2c[nH]c3ccc(Br)cc23)c2cc(Br)ccc21`, the growth in [1] was 29.8%; in assay [2], 14.1%; in assay [3] it was 55.8%; in assay [4] it was 43.1%; in assay [5] it was 27.9%; in assay [6], 20.2%. In addition, the growth in assay [7] was 42.9%; in assay [8] it was 27.4%; in assay [9], 44%; in [10] it was 60.1%; in [11], 26.8%; in assay [12] it was 65.1%. Moreover, the growth in assay [13] is 44.7%; in assay [14], 54.1%; in assay [15] it was 98%; in assay [16], 52%; in [17], 40.3%; in assay [18] it was 18.3%. The growth in [19] was 11.8%; in assay [20], 17.7%.
